# Results filed as inconclusive are left out. A call without a number means that no potency is given here. Active and inactive are the calls of the source. Unless noted, the call rests on the fitted dose curve; in most records, active means well fitted curve in the direction sought with a large enough effect in the repeat runs; inconclusive means weak or mixed curves; inactive means no such curve, though single readings can be large; an effect the other way counts as inactive or inconclusive. Residues, ends and D or L forms follow the SMILES beside them.
# How the values were obtained:
# [1] = target: Peroxisome proliferator-activated receptor delta (Homo sapiens) (UniProt Q03181); assay: qHTS assay to identify small molecule agonists of the peroxisome proliferator-activated receptor delta (PPARd) signaling pathway (AID 743212; calls by dose curve); details: HEK293H PPARd-UAS-bla, beta-lactamase FRET ratio, 17 h; series mostly up to 62.6 µM
# Peroxisome proliferator-activated receptor delta (Homo sapiens), sequence (Q03181 whole entry, looked up): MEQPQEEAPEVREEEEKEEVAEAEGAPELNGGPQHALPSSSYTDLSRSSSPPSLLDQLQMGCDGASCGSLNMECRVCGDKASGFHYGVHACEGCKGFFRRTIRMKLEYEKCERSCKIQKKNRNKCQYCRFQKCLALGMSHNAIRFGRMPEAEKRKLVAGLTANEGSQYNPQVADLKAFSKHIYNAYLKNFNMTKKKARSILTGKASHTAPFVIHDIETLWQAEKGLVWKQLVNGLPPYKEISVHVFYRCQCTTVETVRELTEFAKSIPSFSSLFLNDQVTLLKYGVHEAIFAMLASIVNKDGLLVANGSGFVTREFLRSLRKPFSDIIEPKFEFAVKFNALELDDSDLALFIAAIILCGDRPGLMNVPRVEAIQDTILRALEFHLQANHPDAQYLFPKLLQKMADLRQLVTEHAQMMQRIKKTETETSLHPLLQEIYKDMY
# Method in brief: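 HEK293H UAS-bla reporter cells, human PPARd system; compounds delivered in DMSO after 5 h plating, then at 37 C. Beta-lactamase FRET read, 2 h RT substrate step.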
# [2] = qHTS assay to identify small molecule antagonists of the peroxisome proliferator-activated receptor delta (PPARd) signaling pathway - cell viability counter screen (AID 743213); details: PPARd-bla HEK293H viability, CellTiter-Glo luminescence, 17 h; series mostly up to 62 µM; further: nearly all actives have a fitted effect of over 50% in size
# Method in brief: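 Luminescence from CellTiter-Glo, added after the bla read and incubated 30 min at room temperature, gives viability of HEK293H PPARd-bla cells exposed to compounds for 17 h at 37 C with 300 nM L165041.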
# [3] = target: Peroxisome proliferator-activated receptor delta (Homo sapiens) (UniProt Q03181); assay: qHTS assay to identify small molecule antagonists of the peroxisome proliferator-activated receptor delta (PPARd) signaling pathway (AID 743215; active means well fitted inhibition curve with a large enough effect in the signal ratio in the repeat runs, not every such curve was filed as active; the % refers to the signal ratio;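 further: cells stimulated with agonist L165041 at 300 nM final during compound exposure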); details: HEK293H PPARd-UAS-bla, beta-lactamase FRET ratio, antagonist, 17 h; series mostly up to 62 µM
# Method in brief: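 Inhibition of L165041-driven (300 nM final) PPARd signaling is scored in HEK293H UAS-bla cells. Exposure lasts 17 h at 37 C; beta-lactamase activity is then read by FRET substrate fluorescence after 2 h at room temperature.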
# [4] = target: Bile acid receptor (Homo sapiens) (UniProt Q96RI1); assay: qHTS assay to identify small molecule antagonists of the farnesoid-X-receptor (FXR) signaling pathway (AID 743217; active means well fitted inhibition curve with a large enough effect in the signal ratio in the repeat runs, not every such curve was filed as active; the % refers to the signal ratio; further: potency means the concentration at half of the fitted maximal effect); details: HEK293T FXR-UAS-bla, beta-lactamase ratio, CDCA-stimulated, 16 h; series mostly up to 62.6 µM
# Bile acid receptor (Homo sapiens), sequence (Q96RI1 whole entry, looked up): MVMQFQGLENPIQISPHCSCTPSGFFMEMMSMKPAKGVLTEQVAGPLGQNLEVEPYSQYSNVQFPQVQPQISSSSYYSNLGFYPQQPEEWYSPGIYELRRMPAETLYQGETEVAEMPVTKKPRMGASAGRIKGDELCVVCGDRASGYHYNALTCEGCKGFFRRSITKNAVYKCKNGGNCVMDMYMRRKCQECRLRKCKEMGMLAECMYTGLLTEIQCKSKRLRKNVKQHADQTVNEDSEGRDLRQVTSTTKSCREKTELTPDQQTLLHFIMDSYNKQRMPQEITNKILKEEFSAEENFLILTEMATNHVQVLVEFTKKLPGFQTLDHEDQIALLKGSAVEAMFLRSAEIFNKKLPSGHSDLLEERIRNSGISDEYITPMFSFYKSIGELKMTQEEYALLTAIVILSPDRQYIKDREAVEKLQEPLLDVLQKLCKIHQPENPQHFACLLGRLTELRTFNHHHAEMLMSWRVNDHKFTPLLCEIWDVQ
# Method in brief: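 Antagonist mode against 50 uM (final) chenodeoxycholic acid stimulation in FXR-bla HEK 293T cells, 16 h at 37 °C. Inhibition detected as reduced beta-lactamase activity via LiveBLAzer B/G FRET fluorescence after 2 h at room temperature.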
# [5] = qHTS assay to identify small molecule agonists of the farnesoid-X-receptor (FXR) signaling pathway - cell viability counter screen (AID 743218); details: FXR-bla HEK293T viability, CellTiter-Glo luminescence, 16 h; series mostly up to 62.6 µM; further: nearly all actives have a fitted effect of over 45% in size
# Method in brief: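 Cytotoxicity counter-screen run in parallel, same wells: FXR-UAS-bla HEK 293T cells dosed 16 h at 37 C, viability read by CellTiter-Glo luminescence after 30 min at room temperature.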
# [6] = target: Bile acid receptor (Homo sapiens) (UniProt Q96RI1); assay: qHTS assay to identify small molecule agonists of the farnesoid-X-receptor (FXR) signaling pathway (AID 743220; active means well fitted activation curve with a large enough effect in the signal ratio in the repeat runs, not every such curve was filed as active; the % refers to the signal ratio); details: HEK293T FXR-UAS-bla, beta-lactamase FRET ratio, 16 h; series mostly up to 62.6 µM
# Method in brief: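 Beta-lactamase reporter under UAS control in GeneBLAzer FXR HEK 293T cells (5000/well) measured with LiveBLAzer FRET substrate after 2 h at room temperature. Compound exposure lasted 16 h at 37C.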
# [7] = qHTS assay to identify small molecule antagonists of the farnesoid-X-receptor (FXR) signaling pathway - cell viability counter screen (AID 743221; active means well fitted cell-killing curve with a large enough effect in the repeat runs, not every such curve was filed as active; further: nearly all actives have a fitted effect of over 50% in size); details: FXR-bla HEK293T viability, CellTiter-Glo luminescence, 16 h; series mostly up to 62.6 µM
# Method in brief: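 In GeneBLAzer FXR-UAS-bla HEK 293T cells stimulated with 50 uM chenodeoxycholic acid (final), compounds acted for 16 h at 37 C. Viability was assessed afterwards by CellTiter-Glo luminescence.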
# [8] = target: Vitamin D3 receptor (Homo sapiens) (UniProt P11473); assay: qHTS assay to identify small molecule agonists of the vitamin D receptor (VDR) signaling pathway (AID 743222; calls by dose curve); details: HEK293T VDR-UAS-bla, beta-lactamase FRET ratio, 16 h; series mostly up to 63.5 µM
# Vitamin D3 receptor (Homo sapiens), sequence (P11473 whole entry, looked up): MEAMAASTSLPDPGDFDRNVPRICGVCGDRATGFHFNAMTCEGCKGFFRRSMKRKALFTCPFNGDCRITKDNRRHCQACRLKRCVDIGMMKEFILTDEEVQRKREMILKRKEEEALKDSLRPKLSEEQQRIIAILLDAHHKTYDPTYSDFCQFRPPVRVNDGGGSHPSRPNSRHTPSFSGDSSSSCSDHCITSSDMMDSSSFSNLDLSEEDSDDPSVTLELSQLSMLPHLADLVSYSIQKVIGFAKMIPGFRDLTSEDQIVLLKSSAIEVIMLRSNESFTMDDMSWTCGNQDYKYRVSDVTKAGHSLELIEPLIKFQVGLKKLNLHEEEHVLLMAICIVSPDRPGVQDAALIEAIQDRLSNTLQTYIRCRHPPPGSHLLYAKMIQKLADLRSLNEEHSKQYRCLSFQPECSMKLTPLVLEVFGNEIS
# Method in brief: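 Quantitative HTS agonist-mode screen: compounds in DMSO were pin-transferred onto VDR-bla cells and incubated 16 h at 37C, 5% CO2. Reporter activity was detected with LiveBLAzer B/G FRET substrate after 2 h at room temperature.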
# [9] = target: Vitamin D3 receptor (Homo sapiens) (UniProt P11473); assay: qHTS assay to identify small molecule antagonists of the vitamin D receptor (VDR) signaling pathway (AID 743223; active means well fitted inhibition curve with a large enough effect in the signal ratio in the repeat runs, not every such curve was filed as active; the % refers to the signal ratio); details: VDR-UAS-bla HEK293T, beta-lactamase FRET ratio, 16 h; series mostly up to 61 µM
# Method in brief: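 Agonist 1alpha,25-dihydroxyvitamin D3 (3 nM in well) was added with each compound to VDR-bla cells preincubated 4 h. Cells stood 16 h at 37C, then FRET substrate 2 h at room temperature; fluorescence intensity recorded.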
# [10] = qHTS assay to identify small molecule agonists of the vitamin D receptor (VDR) signaling pathway - cell viability counter screen (AID 743224); details: VDR-bla HEK293T viability, CellTiter-Glo luminescence, 16 h; series mostly up to 62.6 µM; further: nearly all actives have a fitted effect of over 50% in size
# Method in brief: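 Viability is measured in the same wells as the VDR-bla reporter assay: after 16 h compound treatment and 2 h substrate loading, CellTiter-Glo is added and luminescence read 30 min later.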
Compound,outcome [1],outcome [2],outcome [3],Potency [4],outcome [5],outcome [6],outcome [7],outcome [8],outcome [9],outcome [10]
NC(=O)c1ccccc1O,inactive,inactive,inactive,inactive,inactive,inactive,inactive,inactive,inactive,–
CC(O)C(=O)O (stereo not given),inactive,inactive,inactive,inactive,inactive,inactive,inactive,inactive,inactive,inactive
O=C(C1CCCCC1)N1CC(=O)N2CCc3ccccc3C2C1 (stereo not given),inactive,inactive,inactive,–,inactive,–,inactive,inactive,inactive,–
CCOc1ccc(NC(=O)CC(C)O)cc1 (stereo not given),inactive,inactive,inactive,inactive,inactive,inactive,inactive,–,–,inactive
CC(C)[C@@H]1CC[C@@H](C)C[C@H]1O,–,inactive,inactive,inactive,inactive,inactive,inactive,inactive,inactive,inactive
COc1ccc2[nH]cc(CCNC(C)=O)c2c1,–,inactive,inactive,inactive,inactive,inactive,inactive,inactive,inactive,inactive
Cc1cc(=O)[nH]c(=S)[nH]1,–,inactive,inactive,inactive,inactive,inactive,inactive,inactive,inactive,inactive
COC(=O)[C@H](Cc1ccccc1)NC(=O)[C@@H](N)CC(=O)O (H-Asp-Phe-OMe),–,inactive,inactive,inactive,inactive,inactive,inactive,–,–,–
Nc1ccc(O)c(C(=O)O)c1,–,inactive,inactive,inactive,inactive,inactive,inactive,inactive,inactive,–
Cc1ccc(C)c(OCCCC(C)(C)C(=O)O)c1,–,inactive,inactive,inactive,inactive,inactive,inactive,–,–,–
O=C(O)/C=C\C(=O)O,–,inactive,inactive,–,inactive,–,inactive,inactive,inactive,–
NNC(=O)c1ccncc1,inactive,inactive,inactive,–,inactive,–,inactive,inactive,inactive,–
Nc1ccc(S(=O)(=O)c2ccc(N)cc2)cc1,–,inactive,inactive,inactive,inactive,inactive,inactive,–,–,–
Nc1ccc(S(=O)(=O)Nc2nccs2)cc1,–,inactive,inactive,–,inactive,–,inactive,inactive,inactive,–
NC(N)=O,–,inactive,inactive,–,inactive,–,inactive,–,–,–
O=C(O)CCC(=O)O,–,inactive,inactive,inactive,inactive,inactive,inactive,inactive,inactive,inactive
Cc1noc(NS(=O)(=O)c2ccc(N)cc2)c1C,–,inactive,inactive,inactive,inactive,inactive,inactive,–,–,–
OCCc1ccccc1,–,inactive,inactive,inactive,inactive,inactive,inactive,–,–,–
O=C(O)c1[nH]n(-c2ccc(S(=O)(=O)O)cc2)c(=O)c1N=Nc1ccc(S(=O)(=O)O)cc1,inactive,inactive,inactive,inactive,inactive,inactive,inactive,inactive,inactive,–
CCCCOC(=O)CC(CC(=O)OCCCC)(OC(C)=O)C(=O)OCCCC,–,inactive,inactive,inactive,inactive,inactive,inactive,inactive,inactive,inactive
NC(=O)NC1NC(=O)NC1=O (stereo not given),inactive,inactive,inactive,–,inactive,–,inactive,inactive,inactive,–
O=C(c1ccccc1)C(O)c1ccccc1 (stereo not given),inactive,inactive,inactive,–,inactive,–,inactive,inactive,inactive,inactive
Nc1ccn([C@H]2CC[C@@H](CO)O2)c(=O)n1,–,inactive,inactive,–,inactive,–,inactive,–,–,–
NS(=O)(=O)c1cc(C(=O)O)c(NCc2ccco2)cc1Cl,inactive,inactive,–,–,inactive,–,inactive,inactive,inactive,–
N=C(N)c1ccc(OCCCCCOc2ccc(C(=N)N)cc2)cc1,inactive,inactive,–,–,inactive,–,inactive,inactive,inactive,–

Compound,outcome [1],outcome [2],outcome [3],Potency [4],outcome [5],outcome [6],outcome [7],outcome [8],outcome [9],outcome [10]
Cc1ccc(O)cc1,–,inactive,inactive,inactive,inactive,inactive,inactive,inactive,inactive,–
O=c1cc[nH]c(=S)[nH]1,–,inactive,inactive,inactive,inactive,inactive,inactive,–,–,–
CC(O)CN(CCN(CC(C)O)CC(C)O)CC(C)O (stereo not given),–,inactive,inactive,inactive,inactive,inactive,inactive,inactive,inactive,inactive
Cc1cn([C@H]2C[C@H](N=[N+]=[N-])[C@@H](CO)O2)c(=O)[nH]c1=O,–,inactive,inactive,inactive,inactive,inactive,inactive,inactive,inactive,–
C1N2CN3CN1CN(C2)C3,–,inactive,inactive,inactive,inactive,inactive,inactive,inactive,inactive,inactive
c1ccc2[nH]ccc2c1,inactive,inactive,inactive,–,inactive,–,inactive,inactive,inactive,inactive
CCCN(CCC)S(=O)(=O)c1ccc(C(=O)O)cc1,–,inactive,inactive,inactive,inactive,inactive,inactive,inactive,inactive,–
OC(Cn1cncn1)(Cn1cncn1)c1ccc(F)cc1F,inactive,inactive,inactive,–,inactive,–,inactive,inactive,inactive,inactive
Nc1ccc(C(=O)O)cc1,–,inactive,inactive,inactive,inactive,inactive,inactive,–,–,–
Cc1ccccc1C(OCCN(C)C)c1ccccc1 (stereo not given),inactive,inactive,inactive,inactive,inactive,inactive,inactive,–,–,–
O=C(O)c1cc(N=Nc2ccc(S(=O)(=O)Nc3ccccn3)cc2)ccc1O,inactive,inactive,inactive,–,inactive,–,inactive,inactive,inactive,inactive
O=C(O)CS,–,inactive,inactive,–,inactive,–,inactive,inactive,inactive,–
Cn1cc[nH]c1=S,–,inactive,inactive,–,inactive,–,inactive,inactive,inactive,–
CC(=O)OCC(COC(C)=O)OC(C)=O,–,inactive,inactive,–,inactive,–,inactive,inactive,inactive,inactive
NC(=O)c1cnccn1,–,inactive,inactive,–,inactive,–,inactive,inactive,inactive,inactive
O=C(O)c1cccnc1,–,inactive,–,–,inactive,–,inactive,–,–,inactive
CCCCC(CC)COC(=O)/C=C/c1ccc(OC)cc1 (stereo not given),–,inactive,inactive,–,inactive,–,inactive,inactive,inactive,–
O=NO,–,inactive,–,–,inactive,–,inactive,inactive,inactive,–
CCCC(O)C(CC)CO (stereo not given),–,inactive,inactive,–,inactive,–,inactive,–,–,inactive
NC(N)=NC(=O)c1nc(Cl)c(N)nc1N,–,inactive,–,–,inactive,–,inactive,inactive,inactive,–
CC(=O)NS(=O)(=O)c1ccc(N)cc1,–,inactive,inactive,–,inactive,–,inactive,inactive,inactive,inactive
COc1c2occc2cc2ccc(=O)oc12,–,inactive,–,inactive,inactive,inactive,inactive,inactive,inactive,inactive
CNC[C@H](O)c1cccc(O)c1,–,inactive,–,–,inactive,–,inactive,inactive,inactive,inactive
CCCNC(=O)NS(=O)(=O)c1ccc(Cl)cc1,–,inactive,inactive,–,inactive,–,inactive,inactive,inactive,inactive
Cn1c(=O)c2[nH]cnc2n(C)c1=O,–,inactive,–,inactive,inactive,inactive,inactive,–,–,–

Compound,outcome [1],outcome [2],outcome [3],Potency [4],outcome [5],outcome [6],outcome [7],outcome [8],outcome [9],outcome [10]
O=C(O)c1cccc([N+](=O)[O-])c1,–,inactive,–,–,inactive,–,inactive,–,–,inactive
O=C(O)C(=O)O,–,inactive,–,–,inactive,–,inactive,inactive,inactive,inactive
CC(C)(Oc1ccc(C2CC2(Cl)Cl)cc1)C(=O)O (stereo not given),–,inactive,inactive,–,inactive,–,inactive,inactive,inactive,inactive
CC1(C)[C@@H]2CC[C@@]1(C)C(=O)C2,–,inactive,inactive,–,inactive,–,inactive,inactive,inactive,–
Cc1ccc(S(=O)(=O)NC(=O)NN2CCCCCC2)cc1,–,inactive,inactive,–,inactive,–,inactive,inactive,inactive,–
CC(O)CO (stereo not given),–,inactive,inactive,–,inactive,–,inactive,inactive,inactive,inactive
O=C1NC(=O)c2ccccc21,–,inactive,–,inactive,inactive,inactive,inactive,inactive,inactive,–
CCC1(c2ccccc2)C(=O)NCNC1=O,–,inactive,–,inactive,inactive,inactive,inactive,inactive,inactive,inactive
Oc1ccc(/C=C/c2cc(O)cc(O)c2)cc1,–,inactive,–,24.5 µM (active),inactive,inactive,inactive,inactive,inactive,–
C/C=C/c1ccc(OC)cc1,–,inactive,–,–,inactive,–,inactive,–,–,inactive
O=C(c1ccccc1)c1ccccc1,–,inactive,–,inactive,inactive,inactive,inactive,inactive,inactive,inactive
Cc1cc(=O)n(-c2ccccc2)n1C,–,inactive,–,inactive,inactive,inactive,inactive,inactive,inactive,inactive
O=S(=O)(O)NC1CCCCC1,–,inactive,–,–,inactive,–,inactive,inactive,inactive,–
O=C(O)CCCCC(=O)O,–,inactive,–,inactive,inactive,inactive,inactive,inactive,inactive,inactive
CCCC(CCC)C(=O)O,–,inactive,–,–,inactive,–,inactive,inactive,inactive,–
CCCCCCCCCCCCCCCC(=O)O,–,inactive,–,–,inactive,–,inactive,inactive,inactive,inactive
O=c1ccc2ccccc2o1,–,inactive,–,inactive,inactive,inactive,inactive,–,–,–
CCCCC1C(=O)N(c2ccccc2)N(c2ccccc2)C1=O,–,inactive,–,inactive,inactive,inactive,inactive,inactive,inactive,inactive
O=C1CN(/N=C/c2ccc([N+](=O)[O-])o2)C(=O)N1,–,inactive,–,–,inactive,–,inactive,inactive,inactive,–
C[C@]12C=CC(=O)C=C1CC[C@@H]1[C@@H]2[C@@H](O)C[C@@]2(C)[C@H]1CC[C@]2(O)C(=O)CO,–,inactive,–,–,inactive,–,inactive,–,–,–
CC(=O)Nc1nnc(S(N)(=O)=O)s1,–,inactive,–,–,inactive,–,inactive,–,–,–
O=S(=O)(O)c1ccc2cc(O)ccc2c1,–,inactive,–,–,inactive,–,inactive,inactive,inactive,–
O=C(O)CCCCCCCC(=O)O,–,inactive,–,–,inactive,–,inactive,inactive,inactive,–

# — PubChem BioAssay (Tox21)
